# Measured values published in the supplement of paper PMC7411640.
# Counter-ions that a name gives are not always drawn.
# Test system: MDA-MB-468
# Test: phospho-S6 immunofluorescence (DAPI-normalised), per-plate z-score; higher = higher phospho-S6 signal (less pathway suppression)
# Conditions: 24 h
# Method: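 GPCR-targeted compound library (MedChemExpress HY-L006) tested on MDA-MB-468 PTEN-null TNBC cells in 384-well plates at 0.1, 1 or 10 uM, combined with vehicle, GDC0941 450 nM or lapatinib 1 uM, for 24 h. Phospho-S6 (S240/244) immunofluorescence normalised to DAPI and expressed as a per-plate z-score; values are the mean of biological triplicates.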
Compound,phospho-S6 immunofluorescence (z-score) (co-treatment: GDC0941 450 nM),phospho-S6 immunofluorescence (z-score) (co-treatment: lapatinib 1 uM),phospho-S6 immunofluorescence (z-score) (co-treatment: vehicle)
O=C(CCCN1CC=C(n2c(=O)[nH]c3ccccc32)CC1)c1ccc(F)cc1 [Droperidol] (compound 10 µM),-0.18,0.16,0.18
COc1ccccc1N1CCN(CCN(C(=O)C2CCCCC2)c2ccccn2)CC1 (compound 10 µM),-0.49,0.26,-0.79
CN1[C@@H]2CC[C@H]1C[C@@H](OC(=O)c1c[nH]c3ccccc13)C2 [Tropisetron (Hydrochloride)] (compound 10 µM),0.95,-0.2,-0.04
C=CCN1CCc2c(cc(O)c(O)c2Cl)C(c2ccccc2)C1 (stereo not drawn) (compound 10 µM),-0.13,1.66,1.76
COc1cc2c(cc1OC)CC(=O)N(CCCN(C)C[C@H]1Cc3cc(OC)c(OC)cc31)CC2 [Ivabradine (hydrochloride)] (compound 10 µM),-0.44,-0.13,-0.38
c1ccc2c(c1)OCC(CN1CCCCC1)O2 (stereo not drawn) [Piperoxan (hydrochloride)] (compound 10 µM),0.28,0.61,0.8
CN(C)CCCN1c2ccccc2Sc2ccccc21 [Promazine (hydrochloride)] (compound 10 µM),-0.07,-1.25,0.4
O=C(O)Cn1c2c(c3cc(F)ccc31)CN(C(=O)c1cccc3ccccc13)CC2 [Setipiprant] (compound 10 µM),0.42,0.74,-0.03
CN(C)C(=O)C(CCN1CCC(O)(c2ccc(Cl)cc2)CC1)(c1ccccc1)c1ccccc1 [Loperamide (hydrochloride)] (compound 10 µM),-1.31,-3.22,-0.37
CC[C@@H]1C(=O)OC[C@@H]1Cc1cncn1C [Pilocarpine (Hydrochloride)] (compound 10 µM),-0.79,-0.13,-0.68
CCC(=O)O[C@]1(C(=O)SCF)[C@H](C)C[C@H]2[C@@H]3C[C@H](F)C4=CC(=O)C=C[C@]4(C)[C@@]3(F)[C@@H](O)C[C@@]21C [Fluticasone (propionate)] (compound 10 µM),0.26,-0.29,-0.43
O=C(Nc1ccc(Cl)cc1CN1C(=O)c2ccccc2C1=O)c1ccccc1O (compound 10 µM),-1.83,-0.3,-0.57
COC(=O)[C@@H]1[C@H]2C[C@H]3c4[nH]c5ccccc5c4CCN3C[C@@H]2CC[C@@H]1O [Yohimbine (Hydrochloride)] (compound 10 µM),0.62,0.56,1.59
Cc1nc2ccc(NC(=O)Nc3ccnc4cccnc34)cc2o1 (compound 10 µM),0.6,-1.8,0.79
Oc1ccc(C2CNCCc3c2cc(O)c(O)c3Cl)cc1 (stereo not drawn) [Fenoldopam (mesylate)] (compound 10 µM),1.13,-0.01,0.83
CCc1c(C(=O)NCCc2ccc(N3CCCCC3)cc2)[nH]c2ccc(Cl)cc12 (compound 10 µM),-1.02,-0.3,0.27
CN1CCC(=C2c3ccccc3CCc3sccc32)CC1 [Pizotifen] (compound 10 µM),0.35,-1.87,-0.19
Cc1ccc(S(=O)(=O)N2CCCC2c2ccc(F)cc2)cc1 (stereo not drawn) (compound 10 µM),-2.47,0.46,-1.81
CN(C)CCc1c[nH]c2ccc(CS(=O)(=O)N3CCCC3)cc12 [Almotriptan (malate)] (compound 10 µM),0.95,0.57,0.38
O=C(O)CCCN1CCC(O[C@@H](c2ccc(Cl)cc2)c2ccccn2)CC1 [Bepotastine (Beslilate)] (compound 10 µM),-0.72,-0.17,0.56
Nc1nc(-c2nn(Cc3ccccc3F)c3ncccc23)ncc1C1CC1 (compound 10 µM),1.07,2.78,-0.52
Cn1c(SCC(=O)N2CCC[C@H]2C(=O)Nc2ccccc2-c2ccccc2)nc2ccccc21 (compound 10 µM),0.08,1.59,0.81
COc1cc(N)c(Cl)cc1C(=O)NC1CCN(Cc2ccccc2)CC1 [Clebopride (malate)] (compound 10 µM),0.46,-0.14,0.29
CN(C)CCc1c[nH]c2ccc(C[C@H]3COC(=O)N3)cc12 [Zolmitriptan] (compound 10 µM),0.87,0.6,-0.48
C[C@@H](O[C@H]1OCCN(Cc2nn(P(=O)(O)O)c(=O)[nH]2)[C@H]1c1ccc(F)cc1)c1cc(C(F)(F)F)cc(C(F)(F)F)c1 [Fosaprepitant (dimeglumine)] (compound 10 µM),-2.28,-0.65,0.39
c1ccc2c(c1)N=C(N1CCNCC1)c1ccccc1N2 [DREADD agonist 21] (compound 10 µM),-0.11,-1.74,-0.53
